Common to all, as to test: NCI-60 one-dose screen, 48 h (100 = growth as untreated, 0 = no growth, -100 = all killed)
What all share (details): 10 µM unless noted

Assay [1] has as its system NCI-H23 lung.
The test system of assay [2] is NCI-H226 lung.
Assay [3] deals with NCI-H322M lung.
For assay [4], the system named is HOP-62 NSCLC.
Assay [5] deals with NCI-H460 lung.
Assay [6] has as its system HOP-92 NSCLC.
In assay [7] the test system is NCI-H522 lung.
Assay [8] concerns A549/ATCC NSCLC.
For assay [9], the system named is 786-0 renal.
Assay [10] deals with COLO 205 colon.

Each structure is given as a SMILES string. The panel holds about 83,000 compounds, 20% with a hit somewhere; the sample as a whole holds those more often.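 Plates (96-well) were seeded with cells, treated with compound at one concentration, and incubated for 48 hours before percent growth was determined.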 Values without a mark were called inactive. Activity calls are given as the source filed them. The calls were made as follows: active = growth percent below 10; inactive = the rest.

For `O=c1c(/C=C/c2ccco2)nnc(SCCN2CCOCC2)n1/N=C/c1ccc([N+](=O)[O-])cc1`, the growth in assay [1] is 91%; in assay [2] it was 85.5%; in assay [3], 113%; in [4], 101%; in [5], 103%; in assay [6], 90.5%. Further, the growth in assay [7] was 86.5%; in assay [8], 99.4%; in [9], 95.2%; in assay [10], 112%.
For the compound `CCN(CC)Cc1cc(Nc2c3ccc(Cl)cc3nc3c(C)cccc23)ccc1O`, the growth was -75.5% (active) in assay [1]; -28.1% (active) in assay [2]; -25.6% (active) in [3]; -74.6% (active) in assay [4]; -78.1% (active) in assay [5]; -62.7% (active) in assay [6]. Besides, the growth in [7] is -77.2% (active); in assay [8], -15.5% (active); in assay [9] it was -91.6% (active); in assay [10], -92.4% (active).
For `Nc1cccc(-c2nc3sccn3c2-c2ccnc(NCCCNS(=O)(=O)c3ccc(C(F)(F)F)cc3)n2)c1`, the growth is 4.88% (active) in assay [1]; 2.96% (active) in [2]; 19.4% in assay [3]; 19.5% in assay [4]; 2.98% (active) in assay [5]; 71.4% in [6]. Further, the growth is 8.73% (active) in [7], 12.8% in assay [8], 23.6% in [9] and 6.24% (active) in assay [10].
Turning to `CC/C=C\C[C@H](O)C/C=C1/C(=O)C=C[C@@H]1C/C=C\CCCC(=O)NC(C)C`, the growth in assay [1] was 13.4%; in assay [2] it was -33.5% (active); in assay [3], 39.9%; in [4], -16.8% (active); in assay [5], -4.43% (active); in assay [6], 65.3%. Besides, the growth in [7] is -35.5% (active); in assay [8], 2.59% (active); in assay [9] it was 0.451% (active); in assay [10], -41.3% (active).
With `O=C1Nc2ccccc2/C1=C/C(=N/c1nnc(-c2ccc(Cl)cc2)s1)c1ccccc1`, the growth in [1] was 29.1%; in assay [2], 84.3%; in assay [3] it was 77%; in assay [4], 51.5%; in assay [5] it was 63.7%; in assay [6], 26.3%. For the same compound, the growth in assay [7] was -95.7% (active); in [8], 82.6%; in [9], -56.9% (active); in assay [10], 0.635% (active).
For the compound `Cc1nc2nc(N)nc(N)c2nc1C`, the growth in assay [1] is 91.5%; in assay [2], 94.6%; in assay [3] it was 95.1%; in [4], 88.6%; in [5], 108%; in assay [6], 87.3%. In addition, the growth was 89.8% in [7], 102% in [8], 98.4% in assay [9] and 117% in assay [10].
Regarding `Cc1ccc2c(c1)C(=O)/C(=C/c1ccc(OCC(=O)c3ccccc3)cc1)O2`, the growth in assay [1] is 84.7%; in [2] it was 69.4%; in assay [3], 108%; in assay [4], 87.5%; in [5], 108%; in assay [6], 66.8%. Besides, the growth in assay [7] is 89.2%; in assay [8] it was 81.6%; in assay [9], 86.8%; in [10], 107%.
For `CNc1cc2nc3cc(NC)c(C)cc3cc2cc1C`, the growth in assay [1] is 13.3%; in [2] it was 26.4%; in assay [3], 12.5%; in assay [4], 10.7%; in [5] it was -85.8% (active); in assay [6], 11.7%. For the same compound, the growth was -2.17% (active) in assay [7], -4.57% (active) in assay [8], 12.9% in assay [9] and -39.1% (active) in assay [10].
In the case of `CCN(CC)Cc1cc(Nc2c3ccccc3nc3cc(Cl)ccc23)ccc1O`, the growth was -82.6% (active) in assay [1]; -47.5% (active) in [2]; -40.9% (active) in assay [3]; -65.2% (active) in assay [4]; -73.6% (active) in assay [5]; -33.1% (active) in assay [6]. In addition, the growth in assay [7] was -80.8% (active); in assay [8] it was -37.6% (active); in assay [9] it was -55.1% (active); in assay [10], -100% (active).
For `CC1=CC(=O)CC(C)(C)[C@@]1(O)/C=C/[C@@H](C)O`, the growth in assay [1] is 89.7%; in assay [2] it was 80.8%; in assay [3] it was 103%; in assay [4] it was 107%; in assay [5], 112%; in assay [6], 97%. The growth is 92.7% in assay [7], 87.7% in assay [8], 102% in assay [9] and 110% in assay [10].
`Nc1ccc(Nc2nccc(-c3ccc4ccccc4c3)n2)cc1`: the growth is 41.2% in [1]; 64% in assay [2]; 64.5% in assay [3]; 44.2% in [4]; 17.8% in [5]; 65.1% in [6]. The growth is 27.6% in assay [7], 25.5% in [8], 58.7% in [9] and 49.4% in assay [10].
Regarding `COC1C/C(=N\O)C2OC(c3ccccc3)OCC2O1` (stereo not given), the growth is 101% in assay [1]; 103% in assay [2]; 99.9% in [3]; 114% in assay [4]; 112% in assay [5]; 90.7% in assay [6]. Also, the growth was 97.3% in [7], 88.3% in assay [8], 104% in assay [9] and 107% in [10].
For the compound `COc1ccc(/C=C/C(=O)c2ccc(NC(=O)c3cc4cc5ccccc5nc4s3)cc2)cc1OC`, the growth in [1] was 87%; in assay [2] it was 86%; in assay [3], 84.2%; in assay [4], 92.3%; in assay [5], 99.9%; in assay [6], 108%. Besides, the growth in assay [7] is 95.9%; in assay [8], 105%; in assay [9] it was 106%; in [10], 99.5%.

Source of the values: PubChem BioAssay (NCI).
